Laboratory results published in the supplement of paper PMC10849652.
About 7,900 targets were measured; listed, in parts, are those with a hit and a random draw of the rest. About 0.6% of all pairs of compound and target were hits.

Key:
Experiment in all cases: log2 fold change, soluble protein after heating vs DMSO (PISA); higher = thermal stabilisation; K562 cells, 10 uM, 30 min; active = over 0.2 and 3.5 SD of the protein, either way, in both replicates (recomputed)
[1] = compound: CC[C@@H]1C(=O)N(C)c2cnc(Nc3ccc(C(=O)NC4CCN(C)CC4)cc3OC)nc2N1C1CCCC1
Summary of the method: (§1)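 K562 cells at 2×10^6 cells/mL were treated with 10 μM compound for 30 min. Aliquots were heated for 3 min across 48°C-58°C, pooled, and extracted in PBS with 0.5% NP-40 at 4°C; soluble protein was the supernatant after 21,000xg for 90 min. Soluble protein was quantified by TMTpro 16plex LC-MS/MS with channel sums equalised, and reported as log2 fold change in thermal stability against DMSO controls, with values from duplicates.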

volasertib = compound: CC[C@@H]1C(=O)N(C)c2cnc(Nc3ccc(C(=O)N[C@H]4CC[C@H](N5CCN(CC6CC6)CC5)CC4)cc3OC)nc2N1C(C)C [volasertib]
Summary of the method: as §1

[2] = compound: CC[C@H](C)N1C=C(C2=C(C=C(C=C21)C3=CN=C(C=C3)N4CCNCC4)C(=O)NCC5=C(C=C(NC5=O)C)C)C
Summary of the method: as §1

epoxomicin = compound: CC[C@H](C)[C@@H](C(=O)N[C@@H]([C@@H](C)O)C(=O)N[C@@H](CC(C)C)C(=O)[C@]1(CO1)C)NC(=O)[C@H]([C@@H](C)CC)N(C)C(=O)C [epoxomicin]
Summary of the method: as §1

[3] = compound: CCn1c(C(=O)N(C2CC2)C2CC2)cc2c3c(ncn3C)c(Nc3cc(C)n(C)n3)nc21
Summary of the method: as §1

[4] = compound: CCn1cc(-c2ccnc3[nH]c(-c4cccc(CN(C)C)c4)cc23)c(-c2ccc(NC(=O)N(C)C)cc2)n1
Summary of the method: as §1

[5] = compound: CN(C)CC(=O)Nc1ccc2[nH]c(=O)c3ccccc3c2c1
Summary of the method: as §1

rosiglitazone = compound: CN(CCOC1=CC=C(C=C1)C[C@H]2C(=O)NC(=O)S2)C3=CC=CC=N3 (racemic) [rosiglitazone]
Summary of the method: as §1

[6] = compound: CN1C2=C(C3=C1C(=O)N(N=C3)CC4=CC(=CC=C4)N)SC(=C2)S(=O)C
Summary of the method: as §1

[7] = compound: CN1CCC(CNc2ccc3ncc(-c4cccc(OC(F)(F)F)c4)n3n2)CC1
Summary of the method: as §1

saracatinib = compound: CN1CCN(CCOc2cc(OC3CCOCC3)c3c(Nc4c(Cl)ccc5c4OCO5)ncnc3c2)CC1 [saracatinib]
Summary of the method: as §1

sotrastaurin = compound: CN1CCN(c2nc(C3=C(c4c[nH]c5ccccc45)C(=O)NC3=O)c3ccccc3n2)CC1 [sotrastaurin]
Summary of the method: as §1

alvocidib = compound: CN1CC[C@H](c2c(O)cc(O)c3c(=O)cc(-c4ccccc4Cl)oc23)[C@H](O)C1 [alvocidib]
Summary of the method: as §1

Tubastatin A = compound: CN1CCc2c(c3ccccc3n2Cc2ccc(C(=O)NO)cc2)C1 [Tubastatin A]
Summary of the method: as §1

[8] = compound: CNC(=O)C1=CC=CC=C1NC2=NC(=NC=C2Cl)NC3=C(C=C(C=C3)N4CCOCC4)OC
Summary of the method: as §1

defactinib = compound: CNC(=O)c1ccc(Nc2ncc(C(F)(F)F)c(NCc3nccnc3N(C)S(C)(=O)=O)n2)cc1 [defactinib]
Summary of the method: as §1

rucaparib = compound: CNCc1ccc(-c2[nH]c3cc(F)cc4c3c2CCNC4=O)cc1 [rucaparib]
Summary of the method: as §1

[9] = compound: CNc1nc(-c2ccc3c(N)n[nH]c3c2)cc(N2C[C@@H](C(=O)NC3CCCCC3)CC[C@H]2C)n1
Summary of the method: as §1

encorafenib = compound: COC(=O)N[C@@H](C)CNc1nccc(-c2cn(C(C)C)nc2-c2cc(Cl)cc(NS(C)(=O)=O)c2F)n1 [encorafenib]
Summary of the method: as §1

[10] = compound: COC(=O)[C@H](CCSC)NC(=O)C1=C(C=C(C=C1)NC[C@H](CS)N)C2=CC=CC=C2
Summary of the method: as §1

Measured: log2 fold change

NOP53 (UniProt Q9NZM5)
inactive: [1] 0.174 | volasertib 0.393 | [2] -0.014 | epoxomicin -0.009 | [3] -0.132 | [4] 0.013 | [5] -0.111 | rosiglitazone -0.053 | [6] 0.516 | [7] 0.599 | saracatinib -0.063 | sotrastaurin -0.014 | alvocidib 0.396 | Tubastatin A 0.141 | [8] -0.019 | defactinib 0.62 | rucaparib 0.36 | [9] 0.035 | encorafenib 0.174 | [10] -0.022

MSH3 (UniProt P20585)
Sequence of UniProt P20585 (P20585 whole entry, looked up): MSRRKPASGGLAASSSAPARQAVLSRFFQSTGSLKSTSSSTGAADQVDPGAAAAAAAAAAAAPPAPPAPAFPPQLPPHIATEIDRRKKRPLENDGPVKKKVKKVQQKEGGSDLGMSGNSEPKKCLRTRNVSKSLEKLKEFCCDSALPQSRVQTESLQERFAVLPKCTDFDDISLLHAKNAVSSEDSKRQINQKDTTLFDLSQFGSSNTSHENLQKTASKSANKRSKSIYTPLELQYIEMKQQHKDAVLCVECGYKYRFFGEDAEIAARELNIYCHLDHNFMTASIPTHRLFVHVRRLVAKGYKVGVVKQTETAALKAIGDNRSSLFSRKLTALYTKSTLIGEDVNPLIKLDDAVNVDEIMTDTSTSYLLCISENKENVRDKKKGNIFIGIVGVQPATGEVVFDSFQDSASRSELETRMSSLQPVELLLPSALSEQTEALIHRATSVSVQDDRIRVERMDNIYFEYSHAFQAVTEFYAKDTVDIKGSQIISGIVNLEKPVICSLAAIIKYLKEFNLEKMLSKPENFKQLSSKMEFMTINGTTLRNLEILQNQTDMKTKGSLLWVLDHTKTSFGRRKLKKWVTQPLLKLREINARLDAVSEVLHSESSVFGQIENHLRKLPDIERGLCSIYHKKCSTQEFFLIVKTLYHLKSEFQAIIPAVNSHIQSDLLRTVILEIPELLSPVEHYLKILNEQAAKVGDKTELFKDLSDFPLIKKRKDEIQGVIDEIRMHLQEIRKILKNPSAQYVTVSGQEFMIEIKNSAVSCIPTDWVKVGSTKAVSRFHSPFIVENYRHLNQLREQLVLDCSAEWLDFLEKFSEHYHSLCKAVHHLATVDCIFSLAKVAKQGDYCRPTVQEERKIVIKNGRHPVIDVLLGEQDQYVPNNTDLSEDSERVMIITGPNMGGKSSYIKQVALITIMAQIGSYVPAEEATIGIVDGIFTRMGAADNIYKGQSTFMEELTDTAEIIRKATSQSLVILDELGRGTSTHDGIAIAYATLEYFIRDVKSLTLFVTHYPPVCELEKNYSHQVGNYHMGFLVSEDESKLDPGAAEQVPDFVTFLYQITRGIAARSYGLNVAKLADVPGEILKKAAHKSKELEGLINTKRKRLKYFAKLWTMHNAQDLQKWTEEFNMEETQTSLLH
inactive: [1] -0.032 | volasertib -0.179 | [2] -0.003 | epoxomicin 0.062 | [3] -0.072 | [4] -0.019 | [5] -0.028 | rosiglitazone 0.019 | [6] -0.008 | [7] 0.047 | saracatinib -0.013 | sotrastaurin -0.003 | alvocidib -0.015 | Tubastatin A 0.045 | [8] -0.026 | defactinib 0.015 | rucaparib 0.031 | [9] -0.011 | encorafenib 0.069 | [10] -0.02

NRDC isoform 2 (UniProt O43847)
Sequence of UniProt O43847 (O43847 whole entry, looked up): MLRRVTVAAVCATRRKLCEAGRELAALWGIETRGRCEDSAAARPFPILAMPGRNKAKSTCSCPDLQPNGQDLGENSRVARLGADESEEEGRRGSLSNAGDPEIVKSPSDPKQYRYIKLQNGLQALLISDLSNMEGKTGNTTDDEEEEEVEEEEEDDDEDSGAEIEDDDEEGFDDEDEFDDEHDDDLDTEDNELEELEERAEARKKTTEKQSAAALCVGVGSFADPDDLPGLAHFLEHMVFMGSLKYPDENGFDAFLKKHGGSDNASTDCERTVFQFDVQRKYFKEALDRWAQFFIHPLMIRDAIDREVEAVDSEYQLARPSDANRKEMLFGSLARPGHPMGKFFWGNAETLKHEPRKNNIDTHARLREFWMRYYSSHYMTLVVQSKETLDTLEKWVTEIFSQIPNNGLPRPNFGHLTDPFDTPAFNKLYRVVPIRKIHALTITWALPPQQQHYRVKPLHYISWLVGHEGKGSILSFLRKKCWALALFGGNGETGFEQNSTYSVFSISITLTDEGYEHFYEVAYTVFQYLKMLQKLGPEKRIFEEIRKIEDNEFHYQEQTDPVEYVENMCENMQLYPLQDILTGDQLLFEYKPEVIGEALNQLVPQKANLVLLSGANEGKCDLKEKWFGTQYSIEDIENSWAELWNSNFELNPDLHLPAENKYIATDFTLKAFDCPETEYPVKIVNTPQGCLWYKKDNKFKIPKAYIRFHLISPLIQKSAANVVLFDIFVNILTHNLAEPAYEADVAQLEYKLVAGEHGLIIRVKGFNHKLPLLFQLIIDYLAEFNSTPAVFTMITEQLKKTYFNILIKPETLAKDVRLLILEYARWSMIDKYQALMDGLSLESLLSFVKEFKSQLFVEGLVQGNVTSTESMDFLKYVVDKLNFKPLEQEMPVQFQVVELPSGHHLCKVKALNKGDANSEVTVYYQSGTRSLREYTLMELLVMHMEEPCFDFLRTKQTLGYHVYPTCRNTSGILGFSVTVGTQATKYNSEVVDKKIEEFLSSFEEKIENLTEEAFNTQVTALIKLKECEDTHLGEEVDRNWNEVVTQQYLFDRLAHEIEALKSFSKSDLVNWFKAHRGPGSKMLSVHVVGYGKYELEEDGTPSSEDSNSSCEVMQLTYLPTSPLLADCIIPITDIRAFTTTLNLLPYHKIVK
active: volasertib -0.371
inactive: [1] -0.18 | [2] 0.069 | epoxomicin 0.038 | [3] -0.067 | [4] -0.087 | [5] 0.055 | rosiglitazone 0.073 | [6] 0 | [7] -0.087 | saracatinib -0.024 | sotrastaurin -0.028 | alvocidib -0.078 | Tubastatin A -0.009 | [8] -0.033 | defactinib -0.077 | rucaparib 0.092 | [9] 0.01 | encorafenib 0.024 | [10] -0.076

MRPS15 (UniProt P82914)
inactive: [1] -0.021 | volasertib -0.048 | [2] 0.163 | epoxomicin -0.007 | [3] -0.084 | [4] -0.115 | [5] -0.01 | rosiglitazone 0.032 | [6] 0.049 | [7] 0.042 | saracatinib -0.134 | sotrastaurin -0.079 | alvocidib -0.057 | Tubastatin A 0.039 | [8] -0.07 | defactinib 0.035 | rucaparib 0.084 | [9] 0.115 | encorafenib 0.039 | [10] -0.01
